# About 2,800 (6%) of roughly 47,000 compounds were called active. Rule as the data show it: active = z-score above about 3 (passing the limit was not always enough); inactive = the rest. What follows is part of a selection rich in actives, with near analogues and random picks from the rest.
# Target: Endoribonuclease Dicer (Homo sapiens) (UniProt Q9UPY3)
# Experiment: inhibitors of Dicer pre-microRNA processing, primary screen, biochemical, cat-ELCCA, chemiluminescence (AID 1347074);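 also: plate controls were vehicle for no effect and no enzyme for full effect; higher signal means more uncleaved substrate so more Dicer inhibition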
# Settings: cat-ELCCA pre-miR-21 Dicer processing, at 25 µM, active compounds read high
# Endoribonuclease Dicer (Homo sapiens), sequence (Q9UPY3 whole entry, looked up): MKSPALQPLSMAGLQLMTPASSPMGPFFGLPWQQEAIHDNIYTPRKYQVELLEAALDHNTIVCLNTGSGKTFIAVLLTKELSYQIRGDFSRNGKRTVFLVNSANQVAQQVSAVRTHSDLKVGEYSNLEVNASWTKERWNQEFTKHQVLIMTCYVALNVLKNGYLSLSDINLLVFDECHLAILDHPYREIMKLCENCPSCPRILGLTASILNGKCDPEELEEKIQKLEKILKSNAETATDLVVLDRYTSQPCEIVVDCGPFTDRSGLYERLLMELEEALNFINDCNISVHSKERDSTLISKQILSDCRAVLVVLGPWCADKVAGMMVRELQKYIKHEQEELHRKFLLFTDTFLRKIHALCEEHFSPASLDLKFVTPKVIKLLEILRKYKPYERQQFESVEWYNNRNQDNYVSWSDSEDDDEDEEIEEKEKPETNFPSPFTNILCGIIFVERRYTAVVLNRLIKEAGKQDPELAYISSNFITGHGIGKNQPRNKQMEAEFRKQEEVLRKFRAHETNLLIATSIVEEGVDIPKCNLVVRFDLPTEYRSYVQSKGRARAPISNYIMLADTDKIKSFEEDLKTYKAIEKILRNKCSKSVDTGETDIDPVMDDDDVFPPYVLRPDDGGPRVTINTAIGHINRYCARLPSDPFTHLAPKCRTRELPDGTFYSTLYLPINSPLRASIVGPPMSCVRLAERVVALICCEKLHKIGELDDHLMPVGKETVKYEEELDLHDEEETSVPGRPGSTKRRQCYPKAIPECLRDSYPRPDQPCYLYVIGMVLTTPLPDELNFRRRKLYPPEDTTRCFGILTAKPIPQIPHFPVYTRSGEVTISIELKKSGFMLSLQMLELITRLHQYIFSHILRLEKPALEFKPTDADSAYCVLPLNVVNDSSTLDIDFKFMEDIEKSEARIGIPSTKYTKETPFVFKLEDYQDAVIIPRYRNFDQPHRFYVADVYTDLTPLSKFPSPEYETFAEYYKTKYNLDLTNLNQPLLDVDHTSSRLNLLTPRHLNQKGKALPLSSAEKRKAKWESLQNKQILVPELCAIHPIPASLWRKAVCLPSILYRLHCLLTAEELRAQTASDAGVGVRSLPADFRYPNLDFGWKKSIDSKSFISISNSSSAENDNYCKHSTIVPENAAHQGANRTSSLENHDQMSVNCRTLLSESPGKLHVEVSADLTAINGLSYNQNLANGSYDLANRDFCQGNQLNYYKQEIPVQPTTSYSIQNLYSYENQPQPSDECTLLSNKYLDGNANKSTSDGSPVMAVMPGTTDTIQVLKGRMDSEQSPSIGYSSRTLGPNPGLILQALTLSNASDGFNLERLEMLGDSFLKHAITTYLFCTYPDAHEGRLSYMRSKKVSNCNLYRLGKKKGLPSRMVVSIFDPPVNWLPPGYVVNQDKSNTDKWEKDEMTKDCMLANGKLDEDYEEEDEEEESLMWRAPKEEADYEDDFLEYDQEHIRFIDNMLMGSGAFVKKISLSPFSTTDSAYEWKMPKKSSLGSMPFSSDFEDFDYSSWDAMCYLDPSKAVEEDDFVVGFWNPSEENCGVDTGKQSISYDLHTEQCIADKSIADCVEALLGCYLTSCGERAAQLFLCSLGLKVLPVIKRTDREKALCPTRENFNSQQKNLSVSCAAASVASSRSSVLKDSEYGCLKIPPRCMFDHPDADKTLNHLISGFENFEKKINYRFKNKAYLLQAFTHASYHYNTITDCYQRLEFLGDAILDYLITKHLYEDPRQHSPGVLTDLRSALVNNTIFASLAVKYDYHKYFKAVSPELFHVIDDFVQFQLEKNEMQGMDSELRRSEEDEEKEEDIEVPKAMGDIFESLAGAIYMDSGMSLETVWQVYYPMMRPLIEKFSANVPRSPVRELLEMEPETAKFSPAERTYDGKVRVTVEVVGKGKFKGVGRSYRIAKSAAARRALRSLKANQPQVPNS
row,SMILES,z-score
1,CCN(CC)C(=O)c1c(NC(=O)c2cccs2)sc2c1CCCCC2,-1.54 (inactive)
2,Cn1c(-c2ccccc2)nc2c(c1=O)C1(CCCCC1)Cc1ccccc1-2,-0.41 (inactive)
3,CCc1ccc(C(=O)/C=C/Sc2ccccn2)cc1,4.22 (active)
4,COC(=O)c1scc(C)c1NC(=O)C1=Cc2cc(Cl)ccc2OC1,-0.31 (inactive)
5,COc1nc(NC(=O)NS(=O)(=O)c2ccccc2C(F)(F)F)nc(C23CC4CC(CC(C4)C2)C3)n1,-0.58 (inactive)
6,C=CCOc1ccc2c(=O)c(Oc3cc(C)ccc3C)coc2c1,1.12 (inactive)
7,Cn1c(=O)c2c(nc(NCCc3ccccc3)n2Cc2ccccc2)n(C)c1=O,-1.91 (inactive)
8,CC1(C)N=C(N)N=C(N)N1c1cc(Cl)c(Cl)cc1Cl,-0.47 (inactive)
9,S=c1[nH]nc(CSCc2nc(-c3ccccc3)cs2)n1-c1ccc(Cl)cc1,-0.05 (inactive)
10,Cc1ccc(Sc2nc3ccc(Cl)cc3s2)cc1,-1.81 (inactive)
11,C=CCSc1nc(Nc2ccc(Cl)cc2)c2cnc(N3CCOCC3)nc2n1,0.68 (inactive)
12,O=[N+]([O-])c1cc(Br)cnc1Sc1n[nH]c(-c2cccs2)n1,-0.81 (inactive)
13,O=C(C1Sc2nnc(-c3ccccc3)n2NC1c1ccc(F)cc1)N1CCOCC1 (stereo not given),2.92 (inactive)
14,CCOc1ccc(-c2cc(O)cc3sc(=O)oc23)cc1,5.74 (active)
15,Cc1nn(Cc2ccc(C(=O)NCc3ccccn3)o2)c(C)c1[N+](=O)[O-],1.35 (inactive)
16,CCCCN1C(=O)C(c2c(C)[nH]n(-c3ccccc3)c2=O)(C(F)(F)F)C2=C1CC(C)(C)CC2=O (stereo not given),-2.96 (inactive)
17,CCCc1c(C)nc2scc(-c3ccc(Cl)cc3)n2c1=O,1.65 (inactive)
18,COc1ccc(-c2nn3c(-c4ccccc4)nnc3s2)cc1OC,-0.95 (inactive)
19,Cc1nc(-c2ccc(C(F)(F)F)cc2)[nH]c(=O)c1Oc1ccc(Cl)cc1Cl,0.23 (inactive)
20,CCOC(=O)C1=C(C)Nc2nnnn2C1c1ccc(O)cc1 (stereo not given),-2.24 (inactive)
21,CC1=C(C(=O)OCc2ccccc2)C(c2ccc(O)cc2)C2=C(CCCC2=O)N1 (stereo not given),0.01 (inactive)
22,COC(=O)C(C(=O)OC)=C(SC)SC,-1.16 (inactive)
23,Cn1nccc1NS(=O)(=O)c1ccc(F)cc1,-0.57 (inactive)
24,CC(C)c1ccc(C2N3CC4(C)CN2CC(C)(C3)C4)cc1 (stereo not given),4.83 (active)
25,CC(C)NC(=S)N/N=C/c1ccn[nH]1,3.01 (active)

row,SMILES,z-score
1,CCc1ccccc1N1CC23C=CC(O2)C(C(=O)OC(C)C)C3C1=O (stereo not given),-0.64 (inactive)
2,COC(=O)/C=C(\Nc1ccccc1Oc1ccc(Cl)cc1Cl)C(=O)OC,2.01 (inactive)
3,CCN(C(=S)Nc1c(C)cccc1C)c1ccccc1,3.03 (active)
4,CN(C)[C@@H]1C(=O)C(C(N)=O)=C(O)[C@@]2(O)C(=O)C3=C(O)c4c(O)ccc(Cl)c4[C@@H](O)[C@H]3C[C@@H]12,0.22 (inactive)
5,COCCCNC(=S)Nc1ccc(C)cc1C,-0.42 (inactive)
6,C(#CCN1CCCCC1)COC(c1ccccc1)c1ccccc1,4.06 (active)
7,COC(=O)c1sccc1Oc1ccc(Cl)cc1[N+](=O)[O-],-0.2 (inactive)
8,O=C(/C(=N\N=C\c1ccc2c(c1)OCO2)c1ccccc1)c1ccccc1,-1.69 (inactive)
9,O=C(OCCN1CCOCC1)C1(c2ccccc2)CCCCC1,-0.8 (inactive)
10,O=C(NCCC(O)C(=O)O)OCc1ccccc1 (stereo not given),-1.43 (inactive)
11,Cc1ccc(-n2nnnc2-c2cnc3ccccc3c2C)cc1,-0.58 (inactive)
12,O=C(c1cccs1)c1nn(-c2ccccc2)c2nc(=O)c(Cc3ccc(Cl)cc3)nn12,-0.23 (inactive)
13,COc1ccc(-c2cc(C)nc3nc(N)nn23)cc1,-1.68 (inactive)
14,CCCCn1nnc2sc3c(c2c1=O)CCCC3,-0.96 (inactive)
15,Nc1c(C(=O)NNC(=S)Nc2ccccc2)cnn1-c1ccccc1,3.4 (active)
16,Cc1c(C)c(C)c(CSCC(=O)N/N=C/C=C/c2ccccc2)c(C)c1C,1.61 (inactive)
17,NC1=NC(c2cc(F)cc(F)c2)n2c(nc3ccccc32)N1 (stereo not given),-1.88 (inactive)
18,COCCCn1c2c(c(=O)[nH]c1=O)C(c1ccc(C(=O)O)cc1)C1=C(N2)c2ccccc2C1=O (stereo not given),-1.05 (inactive)
19,CSc1scc(NC(=O)Nc2cc(Cl)cc(Cl)c2)c1S(=O)(=O)C(C)C,30.2 (active)
20,CCOC(=O)c1sc(SC)c(-c2ccccc2)c1N,11.5 (active)
21,O=c1oc2ccccc2c2c1ncn2CCCN1CCOCC1,0.33 (inactive)
22,CCOC(=O)c1sc(N2C(=O)c3oc4ccccc4c(=O)c3C2c2cccs2)nc1C (stereo not given),1.43 (inactive)
23,COc1c(Br)cc([N+](=O)[O-])c(OC)c1C(N)=O,-0.32 (inactive)
24,CC1=C(C(N)=O)C(c2ccc(F)cc2)n2nnnc2N1 (stereo not given),-0.27 (inactive)
25,C/C(=N\OC(=O)c1ccc(Cl)cc1)c1nnn(-c2cc(C(F)(F)F)cc(C(F)(F)F)c2)c1C,0.47 (inactive)
